Test results published in PubChem BioAssay (Tox21).
Records with an inconclusive call do not appear. Unmarked numbers belong to inactive results. Activity calls are given as the source filed them. Calls follow the shape of the dose curve; as a rule, active = well fitted inhibition curve with a large enough effect in the repeat runs; inconclusive = weak or mixed curves; inactive = no such curve, though single readings can be large or run the other way.

Experiment: qHTS assay to identify small molecule antagonists of the estrogen related receptor (ERR) signaling pathway (AID 1224819; also: nearly all actives have a fitted effect of over 50% in size)
Settings: ERR reporter cell line, luciferase inhibition; series mostly up to 46.1 µM; activity change, negative = inhibition: at the top concentration
Text: National Center for Advancing Translational Sciences [NCATS]
NIH Chemical Genomics Center [NCGC]
U.S. Environmental Protection Agency [EPA]
National Institutes of Environmental Health Sciences [NIEHS]
National Toxicology Program [NTP]
U.S. Food and Drug Administration [FDA]
Estrogen related receptors (ERRs), the first orphan nuclear receptors discovered, play an important role in the control of cellular energy metabolism. ERRs are required for high-energy production in response to the environmental challenges. ERR-alpha was also identified as an adverse marker for breast cancer progression; ERR-alpha-positive tumors have a poor prognosis. To screen and to identify environmental compounds that perturb the ERR signaling pathways could provide valuable information for potential therapeutic or preventive measures in the treatment of metabolic disease. For identifying ERR antagonists, ERR cell line (provided by NTP) has been used to screen LOPAC library.
Tox21 Assay Protocol Summary:
The ERR cells were dispensed at 2,000 cells/5 ul/well in 1536-well white plates using a Multidrop dispenser. After the assay plates were incubated at a 37 C/5% CO2 incubator for 6 hours, 23 nL of compounds dissolved in DMSO, positive and negative controls or DMSO only was transferred to the assay plate by a pin tool. The plates were incubated at 37 C for 18 hours. 4 ul/well of One-Glo reagent was added into the assay plates using a Flying Reagent Dispenser. After 30 min incubation at room temperature, the luminescence intensity in the plates was measured using a ViewLux plate reader.
% is scaled to controls: 0 for no effect and ±100 for the full control effect; potency is read from the fitted curve at half-maximal effect.

Q: For COc1ccc2c(c1)c(CC(=O)O)c(C)n2C(=O)c1ccc(Cl)cc1, which “activity change, negative = inhibition” value is on record?
A: -18.5%

Q: With Nc1c2c(nc3ccccc13)CCCC2 as the compound, how does the “activity change, negative = inhibition” value read?
A: -5.12%

Q: Which “activity change, negative = inhibition” value does the source give for C1=CC2C3C=CC(C3)C2C1 (stereo unspecified) here?
A: 12.2% [at 92.2 µM]

Q: For CN[C@H]1CC[C@@H](c2ccc(Cl)c(Cl)c2)c2ccccc21, which “activity change, negative = inhibition” value is on record?
A: 3.57%

Q: With CC(C)NCC(O)c1ccc(O)c(O)c1 (stereo unspecified) as the compound, how does the “activity change, negative = inhibition” value read?
A: 6.93%

Q: For NS(=O)(=O)c1cc2c(cc1Cl)NCNS2(=O)=O, which “activity change, negative = inhibition” value is on record?
A: 7.59%

Q: For Cn1c(=O)c2c(ncn2C)n(C)c1=O, which “activity change, negative = inhibition” value is on record?
A: 1.83%

Q: With Nc1ccc(O)c([N+](=O)[O-])c1 as the compound, how does the “activity change, negative = inhibition” value read?
A: 45.1% [at 92.2 µM]

Q: With CCCCNC(=O)NS(=O)(=O)c1ccc(C)cc1 as the compound, how does the “activity change, negative = inhibition” value read?
A: 9.19%

Q: For CC(C)C(=O)Nc1ccc([N+](=O)[O-])c(C(F)(F)F)c1, which Potency is on record?
A: 22.8 µM (active)

Q: Which “activity change, negative = inhibition” value does the source give for CN(C)CCOC(C)(c1ccccc1)c1ccccn1 (stereo unspecified) here?
A: 13.3%
